Inconclusive results are not listed. Activity calls are given as the source filed them. The call rests on the fitted dose curve; in most records, active means well fitted curve in the direction sought with a large enough effect; inconclusive means small, poorly fitted or top-dose-only effect, or another doubt; inactive means no such curve, though single readings can be large; an effect the other way counts as inactive or inconclusive.
How the values were obtained:
[1] = Cell Viability - LYMP2-019 (AID 973); further: nearly all actives have a fitted effect of over 55% in size
Summary of the method: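 Cells plated at 2500/well and allowed 5 hr at 37 C before compound addition. After 24 hr incubation, CellTiter-Glo reagent was added, plates sat 30 min at room temperature, and luminescence was recorded.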

[2] = Cell Viability - LYMP2-021 (AID 974);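 further: compound exposure lasts 24 hours at 37 °C; nearly all actives have a fitted effect of over 55% in size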
Summary of the method: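 Concentration-response cytotoxicity in a human lymphoblastoid line: 24 hr treatment at 37 C in complete culture medium, tetraoctylammonium bromide as positive control, luminescent ATP quantitation as viability measure.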

[3] = Cell Viability - LYMP2-023 (AID 975);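 further: cellular ATP measured by luciferase luminescence as viability proxy; series mostly up to about 92 µM; cells exposed to compound for 24 hours at 37 °C; nearly all actives have a fitted effect of over 55% in size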
Summary of the method: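 Concentration-dependent drop in intracellular ATP measures acute cytotoxicity in a human lymphoblastoid line treated for 24 hours in complete culture medium. AC50 values are taken from Hill-equation fits of qHTS data.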

[4] = Cell Viability - LYMP2-025 (AID 976); further: series mostly up to about 92 µM
Summary of the method: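 In qHTS format, LYMP2-025 lymphoblastoid cells in complete culture medium received compound for 24 hr; ATP-based CellTiter-Glo signal gave viability, with AC50 derived by Hill equation.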

[5] = Cell Viability - LYMP2-002 (AID 977);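 further: compound exposure lasted 24 h at 37 °C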; further: potency means the concentration at half of the fitted maximal effect
Summary of the method: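 Cytotoxicity is scored as concentration-dependent loss of cellular ATP in a human lymphoblastoid line after 24 hr compound treatment at 37 C. AC50 is obtained by modelling concentration-response data with the Hill equation.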

[6] = Cell Viability - LYMP2-006 (AID 978);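 further: cells exposed to compound for 24 hours; nearly all actives have a fitted effect of over 60% in size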; further: potency means the concentration at half of the fitted maximal effect
Summary of the method: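 Human lymphoblastoid cells (LYMP2-006), 2500/well in complete medium, were treated with compound for 24 hr at 37 C. Cellular ATP was read by CellTiter-Glo luminescence after 30 min, and AC50 values came from Hill-equation fits of concentration-response data.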

[7] = Cell Viability - LYMP2-007 (AID 979);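 further: cells exposed to compound for 24 h before reading; nearly all actives have a fitted effect of over 60% in size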
Summary of the method: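 Acute toxicity is scored as a concentration-dependent fall in intracellular ATP in human lymphoblastoid cells treated 24 hr at 37 C, measured by luciferase luminescence; Hill-equation modelling yields AC50.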

[8] = Cell Viability - LYMP2-008 (AID 980); further: nearly all actives have a fitted effect of over 60% in size
Summary of the method: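 Acute cytotoxicity is scored as concentration-dependent loss of cellular ATP in a human lymphoblastoid line after 24 hr treatment at 37 C. ATP is quantified by luciferase luminescence.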

[9] = Cell Viability - LYMP2-010 (AID 981);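 further: cells exposed to compound for 24 hours at 37 °C; nearly all actives have a fitted effect of over 55% in size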; further: potency means the concentration at half of the fitted maximal effect
Summary of the method: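 Acute toxicity is scored as a concentration-dependent loss of cellular ATP in human lymphoblastoid cells after 24 hr compound exposure in complete medium. Tetraoctylammonium bromide is the positive control.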

[10] = Cell Viability - LYMP2-012 (AID 982); further: potency means the concentration at half of the fitted maximal effect
[11] = Cell Viability - LYMP2-014 (AID 983); further: series mostly up to about 92 µM; nearly all actives have a fitted effect of over 50% in size
Summary of the method: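 Decrease in intracellular ATP after 24 hr treatment at 37 C, measured by luciferase luminescence, indicated cytotoxicity. Concentration-response data were fitted with the standard Hill equation to give AC50.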

[12] = Cell Viability - LYMP2-016 (AID 984)
Summary of the method: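 Human lymphoblastoid LYMP2-016 cells, 2500 per well, treated with compounds for 24 h at 37 C. Viability read as intracellular ATP by CellTiter-Glo luminescence after 30 min at room temperature; AC50 from Hill fits of concentration-response.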

[13] = Cell Viability - LYMP2-018 (AID 985);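 further: compound exposure lasted 24 hr at 37 °C; nearly all actives have a fitted effect of over 50% in size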; further: potency means the concentration at half of the fitted maximal effect
Summary of the method: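 Acute cytotoxicity is scored as a concentration-dependent drop in intracellular ATP after 24 hr exposure of the lymphoblastoid line in complete culture medium, measured by luciferase luminescence. Potency is expressed as AC50 from Hill modelling.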

[14] = Cell Viability - LYMP2-020 (AID 986); further: nearly all actives have a fitted effect of over 55% in size; further: potency means the concentration at half of the fitted maximal effect
Summary of the method: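 Acute cytotoxicity in a human lymphoblastoid line is scored as a concentration-dependent fall in cellular ATP after 24 hr at 37 C in complete medium. The positive control is tetraoctylammonium bromide, and potency is given as Hill-fit AC50.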

[15] = Cell Viability - LYMP2-024 (AID 988); further: nearly all actives have a fitted effect of over 60% in size; further: potency means the concentration at half of the fitted maximal effect
Summary of the method: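 Acute toxicity is measured as concentration-dependent loss of intracellular ATP in a human lymphoblastoid line treated 24 hours at 37 C. Luciferase luminescence quantifies ATP; AC50 values come from standard Hill-equation modelling.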

[16] = Cell Viability - LYMP2-026 (AID 989); further: nearly all actives have a fitted effect of over 50% in size
Summary of the method: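 Concentration-dependent loss of intracellular ATP in human lymphoblastoid cells after 24 hr at 37 C, quantified by luciferase luminescence. AC50 derived from standard Hill equation.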

[17] = molecular target: Alpha-galactosidase A (Homo sapiens) (UniProt P06280); assay: Counterscreen for Glucocerebrosidase Inhibitors: qHTS Assay for Human alpha-Galactosidase at pH 4.5 (AID 992)
Summary of the method: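 Quantitative HTS: compounds tested from 0.7 nM up to 77 uM against 2 nM enzyme with 80 uM 4-MU alpha-D-galactopyranoside. The 20 min room-temperature reaction is stopped with 1M NaOH/1M glycine, pH 10.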

[18] = Cell Viability - LYMP1-002 - Assay at 24 hr (AID 993)
Summary of the method: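 qHTS, LYMP1-002 lymphoblastoid, 24 h cpd, 37 C, CellTiter-Glo ATP luminescence; AC50 via Hill eq.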

[19] = Cell Viability - LYMP1-002 - Assay at 40 hr (AID 994); further: nearly all actives have a fitted effect of over 60% in size; further: potency means the concentration at half of the fitted maximal effect
Summary of the method: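 Viability in the human lymphoblastoid line was measured as intracellular ATP via CellTiter-Glo after 40 hr compound exposure. Tetraoctylammonium bromide served as positive control.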

[20] = Cell Viability - LYMP2-022 (AID 987); further: nearly all actives have a fitted effect of over 55% in size; further: potency means the concentration at half of the fitted maximal effect
Summary of the method: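 Acute toxicity in a human lymphoblastoid line is scored as decreased intracellular ATP after 24 hr compound treatment at 37 C. ATP is measured by CellTiter-Glo luminescence; curves are fitted with the Hill equation to give AC50.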

Measured: Potency

Chain of Alpha-galactosidase A (Homo sapiens) (P06280 whole entry, looked up): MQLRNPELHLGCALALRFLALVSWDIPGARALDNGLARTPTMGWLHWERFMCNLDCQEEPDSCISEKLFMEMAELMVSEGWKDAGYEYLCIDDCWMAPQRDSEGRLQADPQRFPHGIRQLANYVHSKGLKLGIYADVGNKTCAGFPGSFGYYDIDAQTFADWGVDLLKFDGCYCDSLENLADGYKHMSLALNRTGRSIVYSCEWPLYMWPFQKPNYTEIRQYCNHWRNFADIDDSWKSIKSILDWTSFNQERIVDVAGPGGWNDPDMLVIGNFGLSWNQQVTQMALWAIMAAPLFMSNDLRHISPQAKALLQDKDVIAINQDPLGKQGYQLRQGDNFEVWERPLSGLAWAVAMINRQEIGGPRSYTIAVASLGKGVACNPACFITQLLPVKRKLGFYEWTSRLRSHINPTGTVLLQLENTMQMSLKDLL

COc1ccc(CN(CCN(C)C)c2ccccn2)cc1
not listed: [20]
inactive: all other assays above

N[C@@H](COP(=O)(O)O)C(=O)O
inactive: [17]

CC(C)NNC(=O)c1ccncc1
inactive: [17]

O=c1[nH]c(=O)n([C@H]2C[C@H](O)[C@@H](CO)O2)cc1Br
not listed: [17]
inactive: all other assays above

CN=C(NC#N)NCCSCc1nc[nH]c1C
not listed: [17]
inactive: all other assays above

COCC(=O)O[C@]1(CCN(C)CCCc2nc3ccccc3[nH]2)CCc2cc(F)ccc2[C@@H]1C(C)C
inactive: [17]

COc1cc(Cc2cnc(N)nc2N)cc(OC)c1OC
not listed: [17]
inactive: all other assays above

Cc1nc2c([nH]1)c(=O)n(C)c(=O)n2Cc1ccco1
inactive: [17]

C[N+](C)(C)CCCCCCCCCC[N+](C)(C)C
inactive: [17]

CCc1c(C)[nH]c2c1C(=O)C(CN1CCOCC1)CC2 (stereo not drawn)
inactive: [17]

O=C(O)CP(=O)(O)O
inactive: [17]

FC(F)(F)c1ccccc1-n1ccnc1
inactive: [17]

CCOC(=O)c1cnc2c(cnn2CC)c1NN=C(C)C
inactive: [17]

CCCCNC(=O)NS(=O)(=O)c1ccc(C)cc1
not listed: [17]
inactive: all other assays above

CN1CCN(CC(=O)N2c3ccccc3C(=O)Nc3cccnc32)CC1
inactive: [17]

NC(=Nc1ccccc1)Nc1ccccc1
not listed: [17]
inactive: all other assays above

Nc1ncn([C@@H]2O[C@H](CO)[C@@H](O)[C@H]2O)c(=O)n1
active: [6] 15.8 µM | [9] 15.8 µM | [10] 15.8 µM | [13] 7.94 µM | [14] 10 µM | [20] 15.8 µM | [15] 15.8 µM | [19] 15.8 µM

Nc1nc(N)c2nc(-c3ccccc3)c(N)nc2n1
not listed: [7] | [9] | [17] | [19] | [20]
inactive: all other assays above

CN1CCN(C2=Nc3ccccc3Oc3ccc(Cl)cc32)CC1
inactive: [17]

NC(=O)N1c2ccccc2C=Cc2ccccc21
not listed: [17]
inactive: all other assays above

CCCCOCCOCCOCc1cc2c(cc1CCC)OCO2
not listed: [17]
inactive: all other assays above

CN(C)CCCN1c2ccccc2Sc2ccccc21
inactive: [17]

CCCC(C(=O)OCCN(CC)CC)(c1ccccc1)c1ccccc1
inactive: [17]

COC(=O)[C@H]1[C@H]2C[C@@H]3c4[nH]c5cc(OC)ccc5c4CCN3C[C@H]2C[C@@H](OC(=O)c2cc(OC)c(OC)c(OC)c2)[C@@H]1OC
active: [5] 79.4 µM | [13] 50.1 µM | [19] 50.1 µM
inactive: [4]

CCN(CC)CCNC(=O)c1cc(S(C)(=O)=O)ccc1OC
inactive: [17]

Source: PubChem BioAssay (NCATS)
